Cav32 inh = inhibitors of human Cav3.2 T-type calcium channel; B-score at 10 µM; 100,000 tested, 4% active; AID 449739; Cav3.2-expressing cells, Fluo-4 calcium fluorescence FDSS; stronger effect = lower value;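 active = single-dose well whose peak fluorescence ratio is a statistical outlier from its plate by either plate-standardised score or position-corrected B-score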
CYP2C19 act = activators of human cytochrome P450 2C19; recombinant CYP2C19, luciferin-H EGE luminescence; stronger effect = higher value; 0 = fully inhibited enzyme, 1 = untreated enzyme; activation factor at 5 µM; 96,000 tested, under 10 active; AID 1025;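 active = activation factor of at least 2 at 5 µM in the primary screen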;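 also: 0 = wells with 2.5 mM tranylcypromine and 1 = vehicle-only wells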
CYP2C9 inh = human CYP2C9 inhibition. 96,000 tested, 20% active. P11712. inhibition, % at 5 µM. CYP2C9 Supersomes, luciferin-H conversion, luminescence;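 active = blocking of liver enzyme CYP2C9 beyond about 50% at 5 µM, limit read from the data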
CYP2C9 act = activators of human CYP2C9. 96,000 tested, 1.4% active. recombinant CYP2C9, luciferin-H conversion, luminescence; stronger effect = higher value; factor 1 = untreated enzyme, 0 = blocked. AID 1024. activation factor at 5 µM. P11712;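 active = activation factor of 2 or more for CYP2C9 at a 5 µM dose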;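 also: 0 = sulfaphenazole-blocked wells and 1 = vehicle-only wells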
CYP2C19 inh = inhibitors of human CYP2C19 | inhibition, % at 5 µM | CYP2C19 Supersomes, luciferin-H EGE luminescence, 30 min | 96,000 tested, 21% active | AID 778;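 active = CYP2C19 inhibition above a set limit at 5 µM in the primary screen, cut at about 50% in these data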;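 also: plate controls were negative control wells for no effect and 2.5 mM tranylcypromine positive control for full effect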
* hit, by the source's call; · = no result shown. The list is not random: actives were taken first. Their share in the collection is about 27%.

SMILES	Cav32 inh	CYP2C19 act	CYP2C9 inh	CYP2C9 act	CYP2C19 inh
CC(C)(C)c1cc(Br)ccc1OCC(=O)Nc1ncn[nH]1	-1.6	0.5	34	0.7	54*
COc1cc(NC(=O)c2nnn(Cc3ccc(SC)cc3)c2N)cc(OC)c1	-0.093	0.9	13	0.9	7
COC(=O)C1=C(C)C(c2ccc(OC)cc2)NC(=S)N1 (stereo not given)	0.0098	0.7	13	0.9	31
CCc1ccc(C2CC(c3ccccc3)n3ncnc3N2)cc1 (stereo not given)	-1.5	0.1	48	0.5	88*
c1ccc(-n2ncc3c(NCc4ccc5c(c4)OCO5)ncnc32)cc1	0.33	·	·	·	·
Cc1ccc(S(=O)(=O)Nc2cc(NC(=O)CN3CCOCC3)ccc2Cl)cc1	1.1	0.7	86*	0.1	33
CCCCNC(=O)c1cc2c(=O)n3cccc(C)c3nc2n(Cc2ccncc2)c1=N	1	0.4	44	0.6	65*
CCOc1cc2c3c(c1)C1(Nc4ccccc4S1)C(=O)N3C(C)(C)CC2C (stereo not given)	-4.2*	0.1	100*	0	88*
CN(C(=O)CCN1C(=O)c2ccccc2C1=O)C1CCCCC1	-0.55	0	-38	1.4	98*
CCOc1ccc(C2C=C(c3ccc(F)cc3)Nc3ncnn32)cc1 (stereo not given)	-0.72	0.6	59*	0.4	44
CCCC1C(c2ccc(OC)cc2)C(C#N)(C#N)C2(C#N)CC1(N)NC2=O (stereo not given)	0.27	1.1	45	0.6	-6
Cc1ccc(S(=O)(=O)Nc2ccc(N3CCOCC3)cc2)cc1	-0.23	0	94*	0.1	96*
O=S1(=O)CCC(N2CCOCC2)C1 (stereo not given)	0.062	1.1	9	0.9	-6
CC(=O)Nc1ccc(S(=O)(=O)NCc2csc(C)n2)cc1	-0.081	·	·	·	·
Clc1ccccc1Sc1cnc2ccccc2n1	-0.4	0.8	4	1	16
Cc1cccc(N(C(=O)c2ccc(Cl)cc2)C2CS(=O)(=O)CC2OC(=O)c2ccc(Cl)cc2)c1 (stereo not given)	-2.1	1	40	0.6	4
CCOC(=O)CNC(=O)Cn1cnc2c(nnn2-c2cccc(Cl)c2)c1=O	-0.29	0.9	-44	1.4	10
CCOc1cc(CNc2cccc3ccccc23)cc(Br)c1OCC(=O)NC(C)(C)C	-1.9	0.3	70*	0.3	65*
Cc1cc(Cl)ccc1OCC(=O)NCCC(=O)O	·	1	27	0.7	-3
CC(=O)n1nc(-c2ccco2)nc1SCc1ccccc1	1.5	0.3	31	0.7	66*
O=C(O)CCCNS(=O)(=O)c1cccs1	-0.22	1	2	1	3
O=C1C=C(c2ccccc2)OC2(CCCC2)O1	-0.14	0.4	-12	1.1	63*
CCOC(=O)c1cccc(NC(=O)c2cccs2)c1	0.28	0.5	63*	0.4	49
COc1cc(CNCCc2ccccc2)ccc1OCc1ccc(Cl)nc1	·	0.3	35	0.7	68*
O=C(NCc1cccs1)c1noc2c1CCCCC2	0.28	0.9	20	0.8	5
SMILES	Cav32 inh	CYP2C19 act	CYP2C9 inh	CYP2C9 act	CYP2C19 inh
CC(=O)OC1CC(C)N(C(=O)c2ccccc2)c2ccc(C)cc21 (stereo not given)	0.11	0.1	11	0.9	85*
O=S(=O)(NCCCCCNS(=O)(=O)c1ccccc1)c1ccccc1	-1.4	1	16	0.8	4
O=C1CCC2(C(=O)O)Sc3ccccc3N12 (stereo not given)	0.13	1.3	-34	1.3	-28
COc1cc(C(=O)Nc2cccc(-c3nc4ccccc4o3)c2C)cc(OC)c1OC	0.021	0.5	31	0.7	45
Cn1c(SCC(=O)c2ccccc2)nnc1C1CC1	-0.46	0.5	0	1	50*
Oc1ccccc1/C=N/n1cnnc1	0.76	1	12	0.9	-4
Cc1cc(C(=O)CSc2nncs2)c(C)n1-c1ccc2c(c1)OCO2	-1.4	0.1	53*	0.5	86*
CCOC(=O)N1CCN(S(=O)(=O)c2ccc(C)c(C)c2)CC1	-3.1	0.6	-63	1.6	41
O=C(ONc1ccc(N=NC(=O)c2ccccc2O)cc1)c1ccccc1	-4.5*	0.2	71*	0.3	84*
CC(SC1=NCCS1)C(=O)Nc1nnc(-c2ccc(Br)cc2)s1 (stereo not given)	-3	1.2	57*	0.4	-18
Cc1ccc(C(=O)CC2(O)C(=O)N(Cc3ccccc3)c3ccccc32)o1 (stereo not given)	-1.4	0.7	-17	1.2	31

Source: PubChem BioAssay (several laboratories)
